# Measurements as given in PubChem BioAssay AID504652 (National Center for Advancing Translational Sciences (NCATS), 2011).
# In all, about 360,000 compounds went through this assay and about 11,000 (3.1%) were called active. The entries come from a sample that favours actives as a whole. Unmarked numbers belong to inactive results. No stated cut-off is given here; in the data, active means activity change below about -30%; inactive means the rest.
# Target: D(1A) dopamine receptor (Homo sapiens) (UniProt P21728)
# Test: Antagonist of Human D 1 Dopamine Receptor: qHTS
# Settings: HEK293 TREx D1 cells, calcium flux, dopamine EC80; at 10 µM; stronger effect = lower value
# Outline: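 HEK293 T-REx cells expressing inducible, force-coupled D1 receptor; no-wash Ca dye, 30–90 min RT. Cmpd → 180 s read at 1 Hz → EC80 DA → 180 s read.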
# On the % scale 0 is the no-effect control and ±100 the full control effect.
# Sequence of D(1A) dopamine receptor (Homo sapiens) (P21728 whole entry, looked up): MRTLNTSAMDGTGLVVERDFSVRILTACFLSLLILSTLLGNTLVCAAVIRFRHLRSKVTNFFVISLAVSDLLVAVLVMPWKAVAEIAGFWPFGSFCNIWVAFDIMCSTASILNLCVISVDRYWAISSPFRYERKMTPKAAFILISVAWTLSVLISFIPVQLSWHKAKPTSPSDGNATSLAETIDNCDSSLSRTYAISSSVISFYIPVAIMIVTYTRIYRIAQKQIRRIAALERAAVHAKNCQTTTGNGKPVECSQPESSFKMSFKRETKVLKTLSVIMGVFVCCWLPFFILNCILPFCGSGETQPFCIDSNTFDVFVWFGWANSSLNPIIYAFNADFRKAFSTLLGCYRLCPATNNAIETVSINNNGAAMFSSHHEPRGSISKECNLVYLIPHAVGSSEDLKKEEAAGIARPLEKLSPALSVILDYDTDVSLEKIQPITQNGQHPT
row,SMILES,"activity change, negative = inhibition"
1,CN(C(=O)c1ccc2c(c1)N(Cc1cccc(Cl)c1)C(=O)c1ccccc1S2=O)C1CCCCC1 (stereo unspecified),2.7%
2,N/C(Cc1ccc([N+](=O)[O-])cc1)=N\OC(=O)C1CCCCC1,-11.7%
3,CCOC(=O)C(=CNNc1ccsc1C(=O)OC)C(=O)OCC,12.1%
4,COc1cc(-n2c(C)nc3cc(C(=O)NCc4ccco4)ccc32)cc(OC)c1OC,-14.8%
5,CC(=O)c1c(C)n(-c2ccc(N(C)C)cc2)c2ccc(OCC(N)=O)cc12,4.08%
6,CCc1ccc(C2C(C(=O)Nc3ccccc3)=C(C)Nc3c(C(=O)Nc4ccc(C)cc4)cnn32)cc1 (stereo unspecified),-24.1%
7,CCc1nc2onc(C)c2c(=O)n1CC(=O)O,10.4%
8,Cn1cnc([N+](=O)[O-])c1Sc1ccccc1,1.72%
9,CCOc1ccc(Br)cc1CSC(=N)N,2.93%
10,Cc1ccc(-c2onc(C)c2C)cc1S(=O)(=O)Nc1ccccn1,-4.41%
11,CN(C)CCCn1c(SCc2ccc(Cl)cc2)nnc1-c1ccncc1,10.2%
12,O=C(O)C(c1ccccc1)C1(O)CCCCC1 (stereo unspecified),-1.48%
13,Cc1ccc(C)c(N2CCN(CCCNC(=O)Nc3ccc(Cl)cc3)CC2)c1,-58.4% (active)
14,O=CN1CCN(C(=O)c2ccc3c(c2)OCO3)CC1,11.7%
15,Cc1ccccc1CSCCNC(=O)C1CCN(S(=O)(=O)Cc2ccccc2)CC1,-13.9%
16,Cc1ccccc1-c1nc2cc(NC(=O)c3cccc(OCCC(C)C)c3)ccc2o1,0.754%
17,COc1ccccc1NC(=O)C1=C(C)Nc2ncnn2C1c1sccc1C (stereo unspecified),2.71%
18,CCCCCCn1nnc2sc(-c3ccccc3)cc2c1=O,0.186%
19,CN(Cc1ccccc1)c1ccc(-c2nc(-c3ccccc3)no2)cc1[N+](=O)[O-],-53.5% (active)

row,SMILES,"activity change, negative = inhibition"
1,O=C(Nc1ccc(F)cc1)N1CCCC(c2nc3c(nnn3Cc3ccccc3Cl)c(=O)[nH]2)C1 (stereo unspecified),2.43%
2,COc1cc(CNC(=O)c2cc3n(n2)CCCN(Cc2cccc(F)c2)C3=O)cc(OC)c1OC,-15.1%
3,CCOc1ccccc1NC(=O)CSc1ncc(S(=O)(=O)c2ccc(C(C)(C)C)cc2)c(=O)[nH]1,10.4%
4,Cn1c(=O)oc2cc(S(=O)(=O)N3CCC(C(=O)Nc4ccc(OC(F)(F)F)cc4)CC3)ccc21,-36.4% (active)
5,CC1=C(C(=O)OCc2ccc(C)cc2)C(c2ccccc2Cl)CC(=O)N1 (stereo unspecified),-1.32%
6,Cc1cc(C)cc(NC(=O)CSc2nc3nccnc3c(=O)n2CCc2c[nH]c3ccccc23)c1,1.93%
7,O=C(c1ccccc1)c1ccc(C(=O)N2CCN(c3ccccc3)CC2)cc1,-32.4% (active)
8,Cc1ccc2sc(NNC(=O)c3ccc4c(c3)OCCO4)nc2c1C,23.4%
9,COc1ccccc1NC(=O)Nc1nnc(Cc2ccc(F)cc2)s1,-35.5% (active)
10,COc1cc2ccccc2cc1C(=O)Nc1cccc(-c2nc3ccccc3o2)c1,-19.2%
11,CC(=O)Nc1ccc(NC(=O)C2CCCN(S(=O)(=O)c3ccc4c(c3)CCCC(=O)N4)C2)cc1 (stereo unspecified),0.61%
12,Cc1ccc(C(=O)Nc2ccccc2F)cc1S(=O)(=O)N1CCOCC1,-16.7%
13,COc1cccc(CNCCSc2nnnn2C)c1OCc1ccccc1Cl,-5.2%
14,CCOC(=O)c1c(-c2ccc(OC)cc2)oc2ccc(OCc3ccc(C(=O)OC)cc3)cc12,4.56%
15,OCCC1CN(Cc2cnc(-c3ccccc3)s2)CCN1CCc1ccccc1 (stereo unspecified),-3.13%
16,COc1cc(NC(=O)c2ccccc2NS(=O)(=O)c2ccc(Cl)s2)cc(OC)c1,-11.8%
17,O=C(COc1ccc(Cl)cc1)NCCS(=O)(=O)N1CCN(c2ccc(F)cc2)CC1,-39.2% (active)
18,O=C(c1ccco1)N1CCN(C(=O)C2CC(c3ccc(Cl)c(Cl)c3)=NO2)CC1 (stereo unspecified),-36.7% (active)
19,O=C(c1ccco1)N1CCN(C(=O)C2CC(c3ccc(F)cc3)=NO2)CC1 (stereo unspecified),-3.06%

row,SMILES,"activity change, negative = inhibition"
1,NC(=O)NCCCC(=O)O,-51% (active)
2,CCN(CCn1cccn1)Cc1nc(-c2ccc(C(=O)OC)cc2)no1,-44.5% (active)
3,O=C(CN1c2ccccc2S(=O)(=O)c2ccccc21)Nc1cccc(C(F)(F)F)c1,-3.23%
4,O=C(Nc1ccc(OC(F)(F)F)cc1)c1cc2c(=O)n3ccccc3nc2s1,-3.02%
5,CCN(CC)c1ccc(NC(=O)CN2C(=O)c3cccnc3Oc3ccc(Cl)cc32)c(C)c1,-6.59%
6,Cc1ccccc1-c1nc(SCC(=O)N(C)c2ccccc2)c2c(=O)n(C)c(=O)n(C)c2n1,8.47%
7,Cc1ccccc1OCc1nc2c3cnn(-c4ccccc4F)c3ncn2n1,3.88%
8,CC(Sc1oc(-c2ccco2)nc1S(=O)(=O)c1ccc(Br)cc1)c1ccccc1 (stereo unspecified),6.94%
9,COc1ccc(CNC(=O)Cn2nnc(-c3ccccc3F)n2)cc1,7.31%
10,O=C(c1ccc(Cl)cc1)c1ccc(OCC(O)CN2CCCCC2)cc1 (stereo unspecified),-13.7%
11,Cc1cccc(Cn2c(SCc3ccc(C(=O)N4CCC(C)CC4)cc3)nc3ccncc32)c1,-18.5%
12,Cc1ccc(S(=O)(=O)c2c(Nc3cccc(Cl)c3)sc(C(=O)c3ccc4c(c3)OCO4)c2N)cc1,-41.6% (active)
13,COc1ccc(C)cc1Nc1nc2ccccc2c2nnc(C)n12,1.83%
14,O=c1c(NCc2cccs2)nccn1-c1ccccc1,-12.1%
15,O=C(CN1C(=O)COc2ccccc21)Nc1ccc(F)cc1,4.15%
16,O=C1/C(=C/c2ccc(F)cc2)SC(=S)N1NS(=O)(=O)c1ccccc1,-4.82%
17,COc1ccc(CSc2nnnn2-c2ccc(O)cc2)cc1F,-36.7% (active)
18,O=C1NC(c2ccccc2)Oc2ccccc21 (stereo unspecified),3.6%
